From PubChem BioAssay (Tox21) come the findings set out here.

For assay [1], the target named is Thyrotropin-releasing hormone receptor (Homo sapiens) (UniProt P34981). Kind of assay: qHTS assay to identify small molecule agonists of the thyrotropin-releasing hormone receptor (TRHR) signaling pathway (AID 1346891; calls by dose curve; note: series mostly up to about 58 µM). A digest of the protocol: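 Intracellular calcium rise, read as fluorescence every second for 3 min, served as the agonist signal in dye-loaded HEK293 cells expressing TRHR; each compound ran at 15 concentrations in triplicate.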
Thyrotropin-releasing hormone receptor (Homo sapiens), sequence (P34981 whole entry, looked up): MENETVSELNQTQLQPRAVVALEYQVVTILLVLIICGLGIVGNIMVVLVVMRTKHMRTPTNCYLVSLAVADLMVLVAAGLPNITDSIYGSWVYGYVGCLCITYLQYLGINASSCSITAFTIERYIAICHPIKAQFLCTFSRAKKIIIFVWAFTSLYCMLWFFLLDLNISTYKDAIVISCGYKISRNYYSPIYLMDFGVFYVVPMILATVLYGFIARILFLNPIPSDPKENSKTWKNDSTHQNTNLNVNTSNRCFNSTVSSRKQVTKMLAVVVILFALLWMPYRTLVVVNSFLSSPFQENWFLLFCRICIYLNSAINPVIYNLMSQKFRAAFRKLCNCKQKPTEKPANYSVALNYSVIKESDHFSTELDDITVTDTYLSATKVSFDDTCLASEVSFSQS
Background: qHTS replaces the single test concentration by a dilution series.

Assay [2] is described as follows: Human pregnane X receptor (PXR) small molecule agonists, qHTS cell viability counter screen (AID 1346977). Note: nearly all actives have a fitted effect of over 50% in size. Summed up: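 PXR-Luc HepG2, 2,000 cells/well, 5% charcoal-stripped FBS; 5hr settle; cpd 24hr, 37C/5% CO2; CellTiter-Fluor at 23hr, read 1hr later (fluorescence).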
Assay [3] can be described thus: Caspase-3/7 induction in HepG2 cells by small molecules, qHTS assay (AID 1346978). Note: nearly all actives have a fitted effect of over 15% in size. A digest of the protocol: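 Caspase-3/7 induction was measured by Caspase-Glo 3/7 luminescence (30 min, room temperature) after a 17 hr compound exposure of wild-type HepG2 cells seeded at 2,000 per well and pre-incubated 5 hr.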
Assay [4] is described as follows: Caspase-3/7 induction in CHO-K1 cells by small molecules, qHTS cell viability counter screen (AID 1346979). Note: nearly all actives have a fitted effect of over 35% in size. Summed up: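 Cells (CHO-K1, wild type) are plated at 1,500 per well and incubated 5hr. Test compounds in DMSO are then pinned in, followed by 16hr at 37C and 5% CO2. Viability is read by CellTiter-Fluor fluorescence after 1hr.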
A short description of assay [5]: Caspase-3/7 induction in CHO-K1 cells by small molecules, qHTS assay (AID 1346980). Note: nearly all actives have a fitted effect of over 15% in size. A digest of the protocol:
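Luminescent Caspase-Glo 3/7 read (30min, room temperature) quantified apoptosis induction. Cells were wild-type CHO-K1, treated with compound for 17hr at 37 C and 5% CO2.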

A short description of assay [6]: Caspase-3/7 induction in HepG2 cells by small molecules, qHTS cell viability counter screen (AID 1346981). Note: series mostly up to about 92 µM; nearly all actives have a fitted effect of over 30% in size. Summed up: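 In this quantitative HTS counter screen, compounds delivered in DMSO were left on unmodified HepG2 cells for 16 hr at 37 C. Viability was then determined fluorometrically with CellTiter-Fluor, in parallel with caspase-3/7 induction in the same wells.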

The target of assay [7] is Nuclear receptor subfamily 1 group I member 2 (Homo sapiens) (UniProt O75469). Kind of assay: Human pregnane X receptor (PXR) small molecule agonists, qHTS assay (AID 1346982). Note: nearly all actives have a fitted effect of over 35% in size. Note: potency is the fitted concentration of half-maximal effect. Summed up: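 Reporter HepG2 cells expressing PXR-Luc are cultured in charcoal-stripped FBS (5%), treated with compounds for 24 hr at 37 C, and assayed by ONE-Glo luminescence after 30 min at room temperature.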
Nuclear receptor subfamily 1 group I member 2 (Homo sapiens), sequence (O75469 whole entry, looked up): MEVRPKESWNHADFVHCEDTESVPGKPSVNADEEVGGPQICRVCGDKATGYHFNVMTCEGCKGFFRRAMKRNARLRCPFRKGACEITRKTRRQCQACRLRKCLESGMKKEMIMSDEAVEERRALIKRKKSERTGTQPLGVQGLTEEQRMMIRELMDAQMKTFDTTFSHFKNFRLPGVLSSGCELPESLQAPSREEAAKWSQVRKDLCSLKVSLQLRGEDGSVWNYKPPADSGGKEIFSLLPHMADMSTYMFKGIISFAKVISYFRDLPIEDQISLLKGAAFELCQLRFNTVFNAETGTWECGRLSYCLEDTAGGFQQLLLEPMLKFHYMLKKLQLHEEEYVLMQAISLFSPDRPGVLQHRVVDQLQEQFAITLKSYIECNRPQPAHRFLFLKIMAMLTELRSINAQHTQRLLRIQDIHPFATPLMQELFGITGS

In assay [8] the target is Cytochrome P450 2D6 (Homo sapiens) (UniProt P10635). Kind of assay: Cytochrome P450 Family 2 Subfamily D Member 6 (CYP2D6) small molecule antagonists: luciferase reporter qHTS assay (AID 1671196). Note: nearly all actives have a fitted effect of over 50% in size. Note: potency is the fitted concentration of half-maximal effect. A digest of the protocol: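 Test chemicals meet CYP2D6 plus proluciferin substrate (10 min, RT); NADPH regenerating solution then drives turnover for 1 h. Detection reagent halts the reaction; luminescence measured after 20 min.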
Cytochrome P450 2D6 (Homo sapiens), sequence (P10635 whole entry, looked up): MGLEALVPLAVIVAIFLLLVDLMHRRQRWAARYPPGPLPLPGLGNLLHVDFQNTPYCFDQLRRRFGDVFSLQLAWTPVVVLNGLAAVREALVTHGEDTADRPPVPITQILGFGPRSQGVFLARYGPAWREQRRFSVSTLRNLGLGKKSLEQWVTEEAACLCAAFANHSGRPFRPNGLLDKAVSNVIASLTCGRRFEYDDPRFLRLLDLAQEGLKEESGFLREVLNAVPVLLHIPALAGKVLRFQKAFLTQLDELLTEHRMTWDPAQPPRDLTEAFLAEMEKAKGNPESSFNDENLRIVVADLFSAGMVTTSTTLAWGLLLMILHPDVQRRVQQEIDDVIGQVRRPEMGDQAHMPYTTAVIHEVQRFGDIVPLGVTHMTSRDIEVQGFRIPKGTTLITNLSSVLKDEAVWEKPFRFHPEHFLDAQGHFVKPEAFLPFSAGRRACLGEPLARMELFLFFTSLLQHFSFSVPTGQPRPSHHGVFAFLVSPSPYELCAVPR
(In general: A reporter such as luciferase makes a cellular process visible.)

In assay [9] the target is Cytochrome P450 2C19 (Homo sapiens) (UniProt P33261). Kind of assay: Cytochrome P450 Family 2 Subfamily C Member 19 (CYP2C19) small molecule antagonists: luciferase reporter qHTS assay (AID 1671197). Note: nearly all actives have a fitted effect of over 65% in size. Note: potency is the fitted concentration of half-maximal effect. Summed up: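 Compounds were tested on CYP2C19 activity via proluciferin conversion to luciferin. The 37C, 1 h reaction followed NADPH addition; detection reagent stopped it.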
Cytochrome P450 2C19 (Homo sapiens), sequence (P33261 whole entry, looked up): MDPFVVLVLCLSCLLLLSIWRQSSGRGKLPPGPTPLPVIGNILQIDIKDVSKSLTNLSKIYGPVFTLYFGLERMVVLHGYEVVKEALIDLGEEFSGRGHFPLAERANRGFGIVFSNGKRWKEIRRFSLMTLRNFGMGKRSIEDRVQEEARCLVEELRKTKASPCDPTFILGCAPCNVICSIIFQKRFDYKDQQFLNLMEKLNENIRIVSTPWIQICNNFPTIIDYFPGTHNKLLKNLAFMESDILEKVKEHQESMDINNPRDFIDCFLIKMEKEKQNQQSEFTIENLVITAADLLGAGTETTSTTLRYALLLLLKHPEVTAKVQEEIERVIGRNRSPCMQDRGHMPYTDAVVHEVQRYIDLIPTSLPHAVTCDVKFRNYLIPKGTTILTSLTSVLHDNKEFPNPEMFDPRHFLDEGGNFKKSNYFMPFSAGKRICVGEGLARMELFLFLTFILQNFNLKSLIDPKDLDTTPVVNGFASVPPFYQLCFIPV

Assay [10] has as its target Cytochrome P450 2C9 (Homo sapiens) (UniProt P11712). Kind of assay: Cytochrome P450 Family 2 Subfamily C Member 9 (CYP2C9) small molecule antagonists: luciferase reporter qHTS assay (AID 1671198). Note: nearly all actives have a fitted effect of over 50% in size. Note: potency is the fitted concentration of half-maximal effect. A digest of the protocol: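 Enzyme-substrate mix preincubated with compound 10 min at room temperature; reaction started with NADPH regeneration solution, 1 h 37C. Luminescent luciferin product read after 20 min detection reagent.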

Assay [11] concerns the target Voltage-gated inwardly rectifying potassium channel KCNH2 (Homo sapiens) (UniProt Q12809). Kind of assay: Human Ether-a-go-go-Related Gene (hERG) channel small molecule antagonists: fluorescence cell-based qHTS assay (AID 1671200).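 Note: hERG-expressing U2OS cells given a thallium stimulus after FluxOR II dye loading; series mostly up to about 77 µM; nearly all actives have a fitted effect of over 50% in size.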 A digest of the protocol: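 Channel function was assessed by thallium flux. Cells seeded the previous day and kept at 37 C took up FluxOR II dye over 1 h in the dark at room temperature, then sat another 10 min before stimulation.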
A general note: The hERG channel carries a current that helps repolarise heart muscle cells.

Assay [12] has as its target Cytochrome P450 3A4 (Homo sapiens) (UniProt P08684). Kind of assay: Cytochrome P450 Family 3 Subfamily A Member 4 (CYP3A4) small molecule antagonists: luciferase reporter qHTS assay (AID 1671201). Note: nearly all actives have a fitted effect of over 50% in size. Note: potency is the fitted concentration of half-maximal effect. Summed up: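 Compounds in DMSO were pin-transferred onto CYP3A4 enzyme-substrate mix and held 10 min at room temperature. NADPH regenerating solution started the reaction for 1 h; luciferin detection reagent stopped it, and luminescence was read after 20 min.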

Assay [13] concerns the target Cytochrome P450 1A2 (Homo sapiens) (UniProt P05177). Kind of assay: Cytochrome P450 Family 1 Subfamily A Member 2 (CYP1A2) small molecule antagonists: luciferase reporter qHTS assay (AID 1671199). Note: nearly all actives have a fitted effect of over 50% in size. Note: potency is the fitted concentration of half-maximal effect. Summed up: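 Steps: enzyme-substrate mix dispensed; test compounds and furafylline control pinned in; 10 min room temperature; NADPH regeneration solution added, 1 h; reaction stopped with luciferin detection reagent; luminescence read after 20 min.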

The target of assay [14] is Nuclear receptor subfamily 1 group I member 2 (Rattus norvegicus) (UniProt Q9R1A7). Kind of assay: Rat pregnane X receptor (rPXR) activation by small molecules, qHTS assay (AID 1346983). Note: nearly all actives have a fitted effect of over 20% in size. The conditions noted are these: rPXR luciferase reporter cells, One-Glo luminescence, 24 h; max activation: stronger effect = higher value. Summed up:
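Luminescent readout (One-Glo luciferase, 30 min room temperature) followed 24 hr compound treatment at 37 C of rPXR cells plated 2,000 per well and preincubated 5hr; qHTS format with compounds delivered in DMSO.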

The target of assay [15] is Nuclear receptor subfamily 1 group I member 2 (Homo sapiens) (UniProt O75469). Kind of assay: CYP3A4 induction through human pregnane X receptor (PXR) by small molecules, qHTS assay (AID 1346984). Note: nearly all actives have a fitted effect of over 40% in size. Summed up: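 Induction measured in HepG2-based DPX-2 cells co-expressing human PXR and a CYP3A4 promoter-driven luciferase. After a 24-hour compound exposure, cells received CYP3A4 luciferin substrate at 3uM final for 3 hours, and light output was then recorded.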

Several values for one entry are separate records, joined by “and”; a condition that tells them apart may be missing. Identical values can stand only once. Records with an inconclusive call do not appear. A structure can be active in one record and inactive in another. Activity calls are given as the source filed them. Unless noted, calls come from the whole dose curve; as a rule, active = well fitted curve in the direction sought with a large enough effect in the repeat runs; inconclusive = weak or mixed curves; inactive = no such curve, though single readings can be large; an effect the other way counts as inactive or inconclusive.
% is set by controls: 0 for no effect and ±100 for the full control effect.

Cytochrome P450 1A2 (Homo sapiens), sequence (P05177 whole entry, looked up): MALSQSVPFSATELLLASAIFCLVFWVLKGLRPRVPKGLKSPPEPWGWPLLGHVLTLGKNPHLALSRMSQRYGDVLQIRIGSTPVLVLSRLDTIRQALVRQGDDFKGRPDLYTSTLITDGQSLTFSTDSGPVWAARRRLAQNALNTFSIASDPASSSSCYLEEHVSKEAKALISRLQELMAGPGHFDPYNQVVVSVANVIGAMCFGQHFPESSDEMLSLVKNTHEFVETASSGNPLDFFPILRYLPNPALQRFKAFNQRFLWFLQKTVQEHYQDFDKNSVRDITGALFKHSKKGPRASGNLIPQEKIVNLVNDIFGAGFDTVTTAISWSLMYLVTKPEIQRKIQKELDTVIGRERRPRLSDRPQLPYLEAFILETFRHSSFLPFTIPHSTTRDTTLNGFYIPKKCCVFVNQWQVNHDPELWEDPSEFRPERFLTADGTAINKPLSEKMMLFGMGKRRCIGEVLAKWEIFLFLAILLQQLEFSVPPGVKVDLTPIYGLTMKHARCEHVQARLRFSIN
Voltage-gated inwardly rectifying potassium channel KCNH2 (Homo sapiens), sequence (Q12809 whole entry, looked up): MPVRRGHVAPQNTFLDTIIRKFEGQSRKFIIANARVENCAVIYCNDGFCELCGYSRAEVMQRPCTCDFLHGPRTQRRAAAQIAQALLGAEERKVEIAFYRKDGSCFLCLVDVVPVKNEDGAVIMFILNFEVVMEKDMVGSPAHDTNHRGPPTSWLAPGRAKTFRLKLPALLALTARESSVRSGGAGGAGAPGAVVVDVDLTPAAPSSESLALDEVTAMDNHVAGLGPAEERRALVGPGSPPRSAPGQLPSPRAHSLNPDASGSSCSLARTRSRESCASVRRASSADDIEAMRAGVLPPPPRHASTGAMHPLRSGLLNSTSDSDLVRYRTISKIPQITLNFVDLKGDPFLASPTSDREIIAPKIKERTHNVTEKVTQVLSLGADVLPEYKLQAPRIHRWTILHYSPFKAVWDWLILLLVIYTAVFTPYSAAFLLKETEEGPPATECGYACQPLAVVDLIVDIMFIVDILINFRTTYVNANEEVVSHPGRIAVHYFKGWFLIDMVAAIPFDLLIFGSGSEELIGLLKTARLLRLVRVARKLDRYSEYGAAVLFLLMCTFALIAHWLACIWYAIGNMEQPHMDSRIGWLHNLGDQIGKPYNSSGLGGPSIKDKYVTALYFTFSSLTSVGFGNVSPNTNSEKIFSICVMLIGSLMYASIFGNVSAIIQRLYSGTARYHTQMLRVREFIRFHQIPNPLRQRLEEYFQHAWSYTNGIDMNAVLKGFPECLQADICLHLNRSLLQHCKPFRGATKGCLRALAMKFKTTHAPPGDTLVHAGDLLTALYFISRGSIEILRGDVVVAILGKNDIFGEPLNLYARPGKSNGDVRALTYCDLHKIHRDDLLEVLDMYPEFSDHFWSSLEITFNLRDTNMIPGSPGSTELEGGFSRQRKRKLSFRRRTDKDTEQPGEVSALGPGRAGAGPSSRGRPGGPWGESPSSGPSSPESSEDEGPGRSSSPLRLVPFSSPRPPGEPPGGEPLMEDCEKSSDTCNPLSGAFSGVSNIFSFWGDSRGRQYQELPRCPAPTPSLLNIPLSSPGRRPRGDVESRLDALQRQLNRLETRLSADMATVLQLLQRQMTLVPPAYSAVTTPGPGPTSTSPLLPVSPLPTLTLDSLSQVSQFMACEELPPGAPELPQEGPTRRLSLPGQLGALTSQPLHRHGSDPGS
Cytochrome P450 3A4 (Homo sapiens), sequence (P08684 whole entry, looked up): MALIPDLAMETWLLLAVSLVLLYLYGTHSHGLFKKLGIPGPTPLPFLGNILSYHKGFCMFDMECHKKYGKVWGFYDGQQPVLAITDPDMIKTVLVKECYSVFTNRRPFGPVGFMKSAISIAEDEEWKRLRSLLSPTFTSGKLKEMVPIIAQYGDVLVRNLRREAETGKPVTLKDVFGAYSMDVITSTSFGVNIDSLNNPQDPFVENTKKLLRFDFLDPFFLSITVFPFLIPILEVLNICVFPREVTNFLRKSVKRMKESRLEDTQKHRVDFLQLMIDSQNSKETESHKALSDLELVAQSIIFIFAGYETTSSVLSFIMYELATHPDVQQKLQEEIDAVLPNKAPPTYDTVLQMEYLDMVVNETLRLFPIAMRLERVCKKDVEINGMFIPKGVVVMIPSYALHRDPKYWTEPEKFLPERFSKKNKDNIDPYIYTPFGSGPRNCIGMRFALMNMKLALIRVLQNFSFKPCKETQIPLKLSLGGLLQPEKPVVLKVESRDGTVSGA
Cytochrome P450 2C9 (Homo sapiens), sequence (P11712 whole entry, looked up): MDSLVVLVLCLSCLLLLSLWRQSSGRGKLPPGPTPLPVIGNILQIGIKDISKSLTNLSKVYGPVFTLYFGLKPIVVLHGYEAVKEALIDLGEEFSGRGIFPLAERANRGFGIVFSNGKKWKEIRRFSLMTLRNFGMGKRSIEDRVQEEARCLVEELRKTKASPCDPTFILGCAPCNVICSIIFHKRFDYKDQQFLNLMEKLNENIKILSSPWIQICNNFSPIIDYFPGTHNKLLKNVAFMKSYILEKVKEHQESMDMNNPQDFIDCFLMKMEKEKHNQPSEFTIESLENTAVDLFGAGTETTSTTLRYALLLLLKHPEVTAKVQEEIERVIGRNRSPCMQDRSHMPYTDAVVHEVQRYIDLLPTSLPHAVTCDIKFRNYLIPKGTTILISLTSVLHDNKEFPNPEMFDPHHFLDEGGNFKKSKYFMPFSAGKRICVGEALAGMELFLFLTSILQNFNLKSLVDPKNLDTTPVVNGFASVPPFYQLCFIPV
Nuclear receptor subfamily 1 group I member 2 (Rattus norvegicus), sequence (Q9R1A7 whole entry, looked up): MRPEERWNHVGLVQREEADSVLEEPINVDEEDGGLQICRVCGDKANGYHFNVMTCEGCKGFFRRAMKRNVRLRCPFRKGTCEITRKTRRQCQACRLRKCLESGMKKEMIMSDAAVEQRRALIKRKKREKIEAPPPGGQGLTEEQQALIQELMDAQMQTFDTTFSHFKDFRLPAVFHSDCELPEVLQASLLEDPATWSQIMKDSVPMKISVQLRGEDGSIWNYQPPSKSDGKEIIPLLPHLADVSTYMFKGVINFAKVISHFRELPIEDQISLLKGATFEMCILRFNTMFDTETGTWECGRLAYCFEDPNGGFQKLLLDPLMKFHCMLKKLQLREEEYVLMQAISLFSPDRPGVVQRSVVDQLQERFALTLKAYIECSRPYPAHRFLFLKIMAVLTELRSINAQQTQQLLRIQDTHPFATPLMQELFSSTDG

For `OC1CCCC1`, the Potency entry in [1], in assay [2], in [3], in [4], in assay [5] and in [6] was “inactive” throughout. The Potency entry in assay [8], in [9], in assay [10], in assay [11] and in [12] was “inactive” in each case. Further, in [7], the Potency was 30.6 µM (active) and inactive.
`c1ccc2[nH]cnc2c1`: the Potency entry in assay [1], in assay [2], in assay [3], in assay [4], in assay [5] and in assay [6] was “inactive” in each case. For the same molecule, the Potency result in assay [7], in assay [8], in assay [9], in [10], in [13] and in [11] was “inactive” in each case. The Potency entry in assay [12] is “inactive”.
For `CC(C)Cc1ccccc1`, the Potency result in [1], in [2], in assay [3], in assay [4], in assay [5] and in [6] was “inactive” each time. The Potency entry in assay [7], in [8], in assay [9], in assay [10], in [13] and in assay [11] was “inactive” each time. For the same molecule, in assay [12], the Potency entry is “inactive”.
In the case of `CCCCC(CC)COC(=O)/C=C\C(=O)OCC(CC)CCCC` (stereo not drawn), the Potency result in assay [1], in [2], in assay [3], in [4], in assay [5] and in assay [6] was “inactive” in each case. In addition, the Potency result in assay [8] and in assay [11] was “inactive” each time. Besides, the Potency is 48.5 µM (active) and inactive in assay [7]; 39.9 µM (active) and 71 µM (active) in assay [9]; 39.9 µM (active) in [10]; 5.64 µM (active) in [12].
Turning to `C=C(C)C(=O)OCC(CC)(COC(=O)C(=C)C)COC(=O)C(=C)C`, the Potency result in [1], in assay [2], in assay [3], in assay [4], in assay [5] and in assay [6] was “inactive” each time. The Potency result in [7] and in assay [12] was “inactive” throughout. Further, the Potency was 16.2 µM (active) in assay [8]; 3.62 µM (active) and 3.49 µM (active) in [9]; 14.4 µM (active) and 15.6 µM (active) in assay [10]; 32.2 µM (active) and 27.8 µM (active) in assay [13].
`Oc1ccc(OCc2ccccc2)cc1`: the Potency result in assay [1], in [2], in assay [3], in assay [4], in [5] and in assay [6] was “inactive” in each case. Moreover, the Potency result in assay [11] and in assay [12] was “inactive” each time. Also, the Potency in [7] was 30 µM (active); in assay [9], 34.8 µM (active) and 8.71 µM (active). Also, the max activation in [14] was -0.536% (inactive). The call in assay [15] was inactive.
On to `CN(C)c1cccc(O)c1`, for which the Potency entry in assay [1], in assay [2], in assay [3], in assay [4], in assay [5] and in [6] was “inactive” in each case. The Potency entry in [11] was “inactive”. Besides, the Potency in [7] is 49.3 µM (active) and 54.5 µM (active); in assay [8] it was 40.5 µM (active); in assay [9], 2.56 µM (active) and 3.56 µM (active); in [10] it was 16.1 µM (active) and 12.6 µM (active); in [13] it was 32.2 µM (active) and 31.7 µM (active).
For `CC1=CC[C@H]2C[C@@H]1C2(C)C`, the Potency result in [1], in assay [2], in assay [3], in [4], in assay [5] and in assay [6] was “inactive” throughout. Moreover, the Potency entry in [7], in assay [8], in assay [9], in [10], in assay [11] and in [12] was “inactive” in each case.
